# Assay results published in PubChem BioAssay.
# Where “and” joins values, the source holds several entries; their conditions need not be identical. Equal values may be shown once. Inconclusive results are not listed. For part of these data: Measured potencies and affinities stand elsewhere. Calls of active or inactive are those of the source. Unless noted, how the calls were made is not given here.
# Key:
# [1] = target: ATP-dependent translocase ABCB1 (Homo sapiens) (UniProt P08183); assay: P-glycoprotein substrate transport blockade – cell-based (AID 377; in the data active means fluorescence slope change above about 50%); details: MDR1-expressing cells, fluorescent substrate accumulation slope; stronger effect = higher value; concentration not given here
# ATP-dependent translocase ABCB1 (Homo sapiens), sequence (P08183 whole entry, looked up): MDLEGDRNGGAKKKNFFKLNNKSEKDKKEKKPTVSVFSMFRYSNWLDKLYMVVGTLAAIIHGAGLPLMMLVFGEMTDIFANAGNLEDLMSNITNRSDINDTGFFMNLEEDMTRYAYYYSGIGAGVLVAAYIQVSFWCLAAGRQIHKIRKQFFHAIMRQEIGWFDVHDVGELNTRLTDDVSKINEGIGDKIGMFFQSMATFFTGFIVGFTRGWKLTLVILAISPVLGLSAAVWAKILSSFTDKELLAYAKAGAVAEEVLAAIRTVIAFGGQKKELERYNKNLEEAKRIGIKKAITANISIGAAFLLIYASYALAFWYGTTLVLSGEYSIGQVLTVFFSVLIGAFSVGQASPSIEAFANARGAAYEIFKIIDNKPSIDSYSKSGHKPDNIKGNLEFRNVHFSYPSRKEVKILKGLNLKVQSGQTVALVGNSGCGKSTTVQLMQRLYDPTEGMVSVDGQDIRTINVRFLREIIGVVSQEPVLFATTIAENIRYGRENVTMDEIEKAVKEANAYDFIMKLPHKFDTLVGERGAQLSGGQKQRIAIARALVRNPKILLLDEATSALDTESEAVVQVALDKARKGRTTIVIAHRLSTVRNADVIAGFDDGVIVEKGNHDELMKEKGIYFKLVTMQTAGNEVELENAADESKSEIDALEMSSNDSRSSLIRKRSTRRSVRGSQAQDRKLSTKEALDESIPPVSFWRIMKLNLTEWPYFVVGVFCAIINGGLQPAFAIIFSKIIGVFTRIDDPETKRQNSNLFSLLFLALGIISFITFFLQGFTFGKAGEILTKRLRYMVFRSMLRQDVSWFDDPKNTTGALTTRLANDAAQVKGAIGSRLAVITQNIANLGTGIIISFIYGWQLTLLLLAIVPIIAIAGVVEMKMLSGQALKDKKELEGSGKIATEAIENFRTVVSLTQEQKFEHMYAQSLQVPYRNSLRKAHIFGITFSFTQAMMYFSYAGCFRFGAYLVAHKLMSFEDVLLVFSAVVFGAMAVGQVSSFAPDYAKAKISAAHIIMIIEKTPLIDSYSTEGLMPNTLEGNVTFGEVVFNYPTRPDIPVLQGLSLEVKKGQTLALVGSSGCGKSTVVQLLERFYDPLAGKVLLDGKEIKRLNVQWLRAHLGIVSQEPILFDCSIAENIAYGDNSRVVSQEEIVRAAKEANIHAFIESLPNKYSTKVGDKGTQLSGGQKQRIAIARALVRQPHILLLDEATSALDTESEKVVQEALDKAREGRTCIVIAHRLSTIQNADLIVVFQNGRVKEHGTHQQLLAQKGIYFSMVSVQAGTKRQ
# [2] = antimalarial activity against Dd2 strain (AID 2302;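 active means growth inhibition above 50% at the single 2 µM test dose, taken to imply half-maximal potency below 2 µM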;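 further: 0% = DMSO untreated growth and 100% = chloroquine plus artemisinin killed control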); details: P. falciparum Dd2 in RBCs, LDH growth readout, 72 h; at 2 µM; stronger effect = higher value
# [3] = human hepatoma cell viability loss – ATP luminescence, cytotoxicity control for P. falciparum antimalarial project, primary screen (AID 2303;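 active means inhibition above 50%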;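 further: 0% = DMSO wells and 100% = digitonin-killed cells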); details: HepG2 viability, 24-48 h, at 10 µM, stronger effect = higher value
# [4] = target: L-lactate dehydrogenase (Plasmodium falciparum (isolate CDC / Honduras)) (UniProt Q27743); assay: PfLDH activity inhibition – cell lysate, 3D7 strain, counter-screen for P. falciparum growth inhibition project (AID 2304);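 further: 0% = vehicle and 100% = reference inhibitor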; details: P. falciparum 3D7 crude extract, LDH APAD/NBT absorbance; at 2 µM; stronger effect = higher value
# L-lactate dehydrogenase (Plasmodium falciparum (isolate CDC / Honduras)), sequence (Q27743 whole entry, looked up): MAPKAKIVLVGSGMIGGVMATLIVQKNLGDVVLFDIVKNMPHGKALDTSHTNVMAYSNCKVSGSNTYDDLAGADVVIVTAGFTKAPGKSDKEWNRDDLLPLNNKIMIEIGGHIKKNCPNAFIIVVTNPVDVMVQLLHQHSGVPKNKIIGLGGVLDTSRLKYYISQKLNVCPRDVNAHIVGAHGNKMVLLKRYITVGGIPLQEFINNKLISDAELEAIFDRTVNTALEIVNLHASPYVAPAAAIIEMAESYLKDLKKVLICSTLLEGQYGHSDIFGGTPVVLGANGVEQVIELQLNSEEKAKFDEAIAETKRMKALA
# [5] = inhibition of 3D7 malaria parasite growth – strain 3D7 (AID 2306);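 further: 0% = DMSO wells and 100% = chloroquine plus artemisinin control wells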; details: P. falciparum 3D7 erythrocytic growth, LDH absorbance, 72 h; at 2 µM; stronger effect = higher value
# [6] = compounds altering circadian rhythm period length – cell-based, LOPAC library, luminescence reporter (AID 2774); details: circadian reporter cells, at 7 µM, actives lie on both sides;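 further: values are relative to mean of DMSO wells on each plate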
# [7] = compounds altering viability of human ES cells (AID 493140); details: human embryonic stem cell survival screen; stronger effect = higher value;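 further: cells exposed to compounds for four days before counting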
# [8] = P. berghei load reduction in hepatocytes – cell-based, HepG2, luciferase luminescence, HepG2 viability, primary screen (AID 624349; in the data active means parasite load remaining mostly below about 12%, no sharp cut-off; inactive means mostly above about 10%;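 further: 100% = mean of DMSO negative control wells on the same plate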); details: P. berghei liver stage in HepG2, luciferase luminescence, concentration not given here; parasite load remaining: stronger effect = lower value; viability: measured here: HepG2 viability without parasites
# [9] = system: Hepatitis C virus NS3 helicase; assay: blockers of NS3h binding to ssDNA – biochemical, fluorescence polarization, LOPAC1280 library, primary screen (AID 687035; in the data active means inhibition above about 37%); details: Purified HCV NS3 helicase, Cy5-dT15 ssDNA binding fluorescence polarization; stronger effect = higher value; concentration not given here
# [10] = compounds altering Cy5-DNA-NS3h complex signal – biochemical, LOPAC1280, artefact control for HCV NS3 helicase inhibitor project (AID 687037); details: Cy5-DNA-NS3h complex fluorescence interference counterscreen
# [11] = target: Calcium-dependent protein kinase 1 (Plasmodium falciparum (isolate 3D7)) (UniProt P62344); assay: PfCDPK1 kinase inhibitors, biochemical, TCAMS library (AID 1159585; cut-off not given, nearly all actives have IC50 up to about 0.98 µM;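 further: inhibitors leave more ATP so luminescence rises with inhibition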); details: recombinant PfCDPK1, Kinase-Glo ATP depletion luminescence
# Calcium-dependent protein kinase 1 (Plasmodium falciparum (isolate 3D7)), sequence (P62344 whole entry, looked up): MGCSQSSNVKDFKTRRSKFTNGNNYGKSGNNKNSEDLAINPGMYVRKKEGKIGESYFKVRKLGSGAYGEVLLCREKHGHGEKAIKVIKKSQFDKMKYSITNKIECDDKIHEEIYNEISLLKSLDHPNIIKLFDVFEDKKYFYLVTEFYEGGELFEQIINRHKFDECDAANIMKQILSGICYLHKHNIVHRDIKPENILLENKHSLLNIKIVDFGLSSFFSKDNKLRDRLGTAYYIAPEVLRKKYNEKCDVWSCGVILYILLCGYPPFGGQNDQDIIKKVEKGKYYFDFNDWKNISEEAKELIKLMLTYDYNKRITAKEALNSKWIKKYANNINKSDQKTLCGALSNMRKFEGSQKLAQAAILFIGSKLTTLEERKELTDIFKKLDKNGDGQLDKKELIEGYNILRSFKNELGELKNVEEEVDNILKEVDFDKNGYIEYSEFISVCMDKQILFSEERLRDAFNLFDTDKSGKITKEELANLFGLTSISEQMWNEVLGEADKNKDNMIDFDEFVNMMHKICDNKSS
# [12] = target: Plasmodium falciparum protein kinase 6 (PK6, PF3D7_1337100) (UniProt Q8IDW1); assay: PfPK6 kinase inhibitors, biochemical, TCAMS library (AID 1159586); details: recombinant PfPK6, Kinase-Glo ATP depletion luminescence
# Plasmodium falciparum protein kinase 6 (PK6, PF3D7_1337100), sequence (Q8IDW1 1-305): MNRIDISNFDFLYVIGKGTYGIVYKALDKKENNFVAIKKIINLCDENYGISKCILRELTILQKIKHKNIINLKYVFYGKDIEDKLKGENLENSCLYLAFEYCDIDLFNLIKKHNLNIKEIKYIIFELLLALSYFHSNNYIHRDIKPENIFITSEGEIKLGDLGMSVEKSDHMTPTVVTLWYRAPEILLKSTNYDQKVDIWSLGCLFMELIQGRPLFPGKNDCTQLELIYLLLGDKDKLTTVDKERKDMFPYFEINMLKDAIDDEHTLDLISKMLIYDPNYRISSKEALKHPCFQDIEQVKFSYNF
# [13] = target: Protein kinase 7 (PK7), Plasmodium falciparum 3D7 (PF3D7_0213400) (UniProt Q7YTF7); assay: inhibition of Plasmodium PK7 catalytic activity – biochemical, TCAMS antimalarial set, Kinase-Glo luminescence (AID 1159587); details: recombinant PfPK7, Kinase-Glo ATP depletion luminescence
# Protein kinase 7 (PK7), Plasmodium falciparum 3D7 (PF3D7_0213400), sequence (Q7YTF7 1-343): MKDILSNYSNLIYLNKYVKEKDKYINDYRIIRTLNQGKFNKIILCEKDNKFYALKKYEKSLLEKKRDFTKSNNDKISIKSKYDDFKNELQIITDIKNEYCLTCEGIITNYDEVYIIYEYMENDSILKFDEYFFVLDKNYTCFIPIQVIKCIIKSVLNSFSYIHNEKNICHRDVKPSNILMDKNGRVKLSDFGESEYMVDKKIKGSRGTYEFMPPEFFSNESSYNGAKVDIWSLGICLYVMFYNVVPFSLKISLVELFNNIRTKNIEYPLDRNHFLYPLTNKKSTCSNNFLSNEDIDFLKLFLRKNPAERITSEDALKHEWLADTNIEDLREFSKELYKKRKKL
# [14] = target: Calcium-dependent protein kinase 4 (Plasmodium falciparum (isolate 3D7)) (UniProt Q8IBS5); assay: PfCDPK4 kinase inhibitors, biochemical, TCAMS library (AID 1159588; cut-off not given, nearly all actives have IC50 up to about 0.91 µM); details: recombinant PfCDPK4, Kinase-Glo ATP depletion luminescence
# Calcium-dependent protein kinase 4 (Plasmodium falciparum (isolate 3D7)), sequence (Q8IBS5 whole entry, looked up): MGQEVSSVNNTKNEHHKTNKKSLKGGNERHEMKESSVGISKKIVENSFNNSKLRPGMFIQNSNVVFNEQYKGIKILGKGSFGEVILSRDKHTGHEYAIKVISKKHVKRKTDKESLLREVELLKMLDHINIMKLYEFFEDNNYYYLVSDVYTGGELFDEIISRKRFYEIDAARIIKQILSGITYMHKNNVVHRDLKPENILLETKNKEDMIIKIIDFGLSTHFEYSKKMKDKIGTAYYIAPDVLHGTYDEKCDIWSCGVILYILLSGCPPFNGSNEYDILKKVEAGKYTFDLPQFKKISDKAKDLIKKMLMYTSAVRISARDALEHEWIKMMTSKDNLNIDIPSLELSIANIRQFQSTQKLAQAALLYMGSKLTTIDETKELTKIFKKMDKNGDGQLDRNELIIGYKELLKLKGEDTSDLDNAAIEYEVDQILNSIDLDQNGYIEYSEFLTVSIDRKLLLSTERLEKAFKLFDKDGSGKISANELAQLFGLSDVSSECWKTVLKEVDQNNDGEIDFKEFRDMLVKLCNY
# [15] = system: Aerobactin synthetase IucA (Klebsiella pneumoniae, hypervirulent); assay: biochemical IucA inhibition screen of LOPAC library by absorbance (AID 1346212); details: IucA enzyme assay, absorbance (OD) readout; stronger effect = lower value;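 tested at 8 µM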;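 further: 100% = no compound wells and 0% = no enzyme wells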
# [16] = viability loss with induced miR-34 in A549 – imaging, A549 dox-inducible miR-34, nuclei and caspase counts, primary screen (AID 1347080;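 active means compounds whose cell count with miR-34 switched on is under 0.7 times the count with it off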); details: A549 miR-34 inducible, Hoechst nuclei count, 48 h
# [17] = blockers of cellular phospholipid synthesis – cell-based, LOPAC library, screen 4, primary screen (AID 1347384); details: animal cells, phospholipid biosynthesis inhibition screen; at 10 µM
# [18] = galactose survival enhancers in mitochondrial complex I cybrids – cell-based, galactose medium, ATP luminescence, primary screen (AID 1645843;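 active means z-score of at least 1.8 in each of two replicates, scored against plate mean and spread of sample wells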;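 further: positive z means more ATP and so rescue of galactose-driven cybrid death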); details: complex I mutant cybrid cells, 72 h, stronger effect = higher value
# [19] = growth inhibition, single agent or in combination, cell-based, chromothripsis tumors, cisplatin or BGB combos (AID 1671449; in the data active means inhibition above about 80%;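 further: cells exposed for 96 hours; 0% = vehicle DMSO and 100% = killing by high DMSO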); details: LFS_MB_P medulloblastoma cells
# [20] = growth inhibition, single agent and combos, cell-based, chromothripsis tumors, cisplatin or BGB combos (AID 1671450; in the data active means inhibition above about 80%;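 further: cells exposed to compound for four days; 0% = vehicle DMSO and 100% = cell killing by high DMSO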); details: HDN33 neuroblastoma cells, stronger effect = higher value
# [21] = growth inhibition, single agents and combos, ICB984, cell-based, cisplatin or BGB combos, synergistic combos for chromothripsis tumors (AID 1671451); details: ICB984 medulloblastoma cells, drug combinations, stronger effect = higher value;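 further: cells exposed for 96 hours before readout; 0% = vehicle DMSO and 100% = killing by high DMSO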
# [22] = growth inhibition, single agents and combos, LFS_MB_1R, cell-based, cisplatin or BGB combos, synergistic combos for chromothripsis tumors (AID 1671452; in the data active means inhibition above about 80%;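 further: cells exposed for 96 hours before readout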); details: LFS_MB_1R medulloblastoma cells, stronger effect = higher value
# [23] = measured here: combination with BGB IC40, at 0.05 µM
smiles,measurement,setting,value
Cc1c2ccncc2c(C)c2c1[nH]c1ccccc12,fluorescence slope change,[1],77.1% (active)
same,growth inhibition,[2],97% (active)
same,inhibition,[3],38% (inactive)
same,inhibition,[4],2% (inactive)
same,growth inhibition,[5],95% (active)
same,period change,[6],0.09 h (inactive)
same,survival,[7],10.4 (inactive)
same,parasite load remaining,[8],62% (inactive) and 52.8% (inactive)
same,viability,[8],85.3% and 75.8%
same,inhibition,[9],-3% (inactive)
same,fluorescence ratio (interference),[10],1 (inactive)
same,outcome,[11],inactive
same,outcome,[12],inactive
same,outcome,[13],inactive
same,outcome,[14],inactive
same,remaining activity,[15],81.7% (inactive)
same,fold change,[16]; stronger effect = lower value,1.32 (inactive) and 0.785 (inactive)
same,fold change,[16]; measured here: relative caspase fold change +Dox/-Dox,1.54 and 1.45
same,cell count,"[16]; measured here: total cells with miR-34 induction, stronger effect = lower value",324 and 1410
same,cell count,[16]; measured here: total cells without miR-34 induction,246 and 1800
same,outcome,[17],inactive
same,z-score,[18],-0.975 (inactive)
same,inhibition,"[19]; at 0.5 µM, stronger effect = higher value",-2.79% (inactive)
same,inhibition,"[19]; measured here: combination with BGB IC20, at 0.005 µM",-42.2%
same,inhibition,"[19]; measured here: combination with BGB IC40, at 0.005 µM",16.3%
same,inhibition,[19]; [23],-3.69%
same,inhibition,"[19]; measured here: combination with cisplatin, at 0.5 µM, stronger effect = higher value",-10.1%
same,inhibition,"[19]; measured here: combination with cisplatin, at 5 µM, stronger effect = higher value",97%
same,inhibition,"[20]; BGB combo, at 5 µM",71.9%
same,inhibition,[20]; at 0.5 µM,19.9% (inactive)
same,inhibition,"[20]; cisplatin combo, at 5 µM",81.9%
same,inhibition,"[20]; measured here: with BGB IC20 combination, at 0.5 µM",6.43%
same,inhibition,"[20]; measured here: with cisplatin IC20 combination, at 0.5 µM",19.1%
same,inhibition,"[20]; single agent, at 5 µM",86.5%
same,inhibition,"[21]; BGB IC20 combo, at 0.005 µM",64.1%
same,inhibition,"[21]; BGB IC40 combo, at 0.005 µM",71.1%
same,inhibition,"[21]; BGB IC40 combo, at 0.05 µM",99.2%
same,inhibition,[21]; at 0.5 µM,-7.09% (inactive)
same,inhibition,"[21]; cisplatin combo, at 0.05 µM",99.7%
same,inhibition,"[21]; cisplatin combo, at 0.5 µM",-15.1%
same,inhibition,"[21]; cisplatin combo, at 5 µM",2.54%
same,inhibition,"[21]; measured here: 5 uM single agent, at 5 µM",-6.79%
same,inhibition,[22]; at 0.5 µM,52.5% (inactive)
same,inhibition,[22]; [23],-15.3%
same,inhibition,"[22]; measured here: combination with cisplatin, at 0.5 µM",90.8%
